# Shown are actives, neighbours in structure and some others; about 2.3% of the full set was active somewhere.
# GLD-1 RNA inh: GLD-1/TGE RNA complex disruptors, primary screen, biochemical, fluorescence polarization | Female germline-specific tumor suppressor gld-1 (Caenorhabditis elegans), Q17339 | purified GLD-1 + fluorescein TGE RNA | inhibition, % at 5.96 µM | actives 0.44% (n = 320,000) | AID 2280, 2010;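 active = percent inhibition above a per-plate cutoff, the plate mean of test compounds plus 3 SD, cut at about 30% in these data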;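 note: 0% = DMSO wells with GLD-1 and probe and 100% = wells lacking GLD-1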
# MCL1 BIM primary: inhibitors of MCL1 binding to BIM-BH3, primary screen, biochemical, fluorescence polarization. Induced myeloid leukemia cell differentiation protein Mcl-1 (Homo sapiens), Q07820. GST-MCL1 / FITC-Bim-BH3 fluorescence polarization. inhibition, % at 10.9 µM. actives 0.68% (n = 320,000). AID 2057, 2009;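 active = inhibition above the mean inhibition of all tested compounds plus 3 SD, set per campaign, cut at about 40% in these data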;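 note: 0% = DMSO wells and 100% = unlabeled Bim-BH3 peptide control; higher means more loss of mP so more displacement of Bim peptide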
# Target sequence (Q07820 whole entry, looked up): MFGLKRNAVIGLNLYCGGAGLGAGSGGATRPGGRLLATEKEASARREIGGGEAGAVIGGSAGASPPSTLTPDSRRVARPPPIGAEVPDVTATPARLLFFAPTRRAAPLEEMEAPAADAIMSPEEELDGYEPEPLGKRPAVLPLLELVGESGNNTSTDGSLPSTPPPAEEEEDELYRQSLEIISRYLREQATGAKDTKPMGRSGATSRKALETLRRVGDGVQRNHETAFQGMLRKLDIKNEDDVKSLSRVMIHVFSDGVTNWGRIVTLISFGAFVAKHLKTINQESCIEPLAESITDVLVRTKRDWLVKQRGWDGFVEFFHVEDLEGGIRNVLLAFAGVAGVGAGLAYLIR
# Mcl1-Bid inh: Mcl-1/Bid binding inhibitors, primary screen, biochemical, TR-FRET, 1536-well. actives 0.97% (n = 220,000). inhibition, % at 21.7 µM. AID 1021, 2008. TR-FRET Mcl-1/Bid-Dy647 peptide binding. Induced myeloid leukemia cell differentiation protein Mcl-1 (Homo sapiens), Q07820;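 active = compounds that cut the binding signal by more than half at the single screening dose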;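 note: His-tagged Mcl-1 with europium anti-His antibody binding Bid BH3 peptide; 0% = Mcl-1 plus peptide wells and 100% = peptide-only wells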
# BCLXL inh: inhibitors of human Bcl-xL, primary screen, biochemical, fluorescence polarization, HTS; Bcl-2-like protein 1 (Homo sapiens), Q07817; GST-Bcl-xL / FITC-Bim BH3 peptide fluorescence polarization; inhibition, % at 10.9 µM; actives 0.7% (n = 320,000);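 active = inhibition above the mean of all tested compounds plus 3 SD, cutoff set per campaign, cut at about 30% in these data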;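 note: 0% = DMSO wells and 100% = unlabeled Bim-BH3 peptide competitor; inhibitors lower millipolarization by displacing the labeled peptide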
# Target sequence (Q07817 whole entry, looked up): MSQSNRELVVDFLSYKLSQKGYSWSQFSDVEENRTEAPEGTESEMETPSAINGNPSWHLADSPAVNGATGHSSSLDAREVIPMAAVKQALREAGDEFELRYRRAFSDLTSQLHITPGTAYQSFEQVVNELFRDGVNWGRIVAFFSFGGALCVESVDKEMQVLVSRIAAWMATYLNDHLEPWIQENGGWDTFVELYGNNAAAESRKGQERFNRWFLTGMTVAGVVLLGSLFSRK
# Mcl-1 Bim block: inhibitors of Bim peptide binding to Mcl-1, primary screen, biochemical, bead-based flow cytometry, multiplex. Induced myeloid leukemia cell differentiation protein Mcl-1 (Homo sapiens), Q07820. actives 0.1% (n = 190,000). inhibition, % at 10 µM. Bim peptide-Mcl-1 binding; in the data active = inhibition above about 40%;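 note: 0% = no compound tracer wells and 100% = peptide blocker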
# Mcl1-Noxa inh: Mcl-1/Noxa binding inhibitors, primary screen, biochemical, TR-FRET, 1536-well; Induced myeloid leukemia cell differentiation protein Mcl-1 (Homo sapiens), Q07820; TR-FRET Mcl-1/Noxa peptide binding, 2 h; inhibition, % at 21.7 µM; actives 1.5% (n = 220,000);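 active = compounds that cut the protein-peptide binding signal by more than 50% relative to plate controls in a single-dose test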;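 note: His-tagged Mcl-1 with rhodamine Noxa BH3 peptide and terbium anti-His antibody; 0% = Mcl-1 plus Noxa peptide wells and 100% = peptide-only wells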
# An asterisk follows results filed as active; x = not tested or not shown.
SMILES,GLD-1 RNA inh,MCL1 BIM primary,Mcl1-Bid inh,BCLXL inh,Mcl-1 Bim block,Mcl1-Noxa inh
CCCc1nc2oc3ccccc3c(=O)c2c(=O)n1-c1ccc(C)cc1,-1,0,7,4,x,2
COc1nccc(NCc2ccccc2)c1C#N,11,-3,x,-3,x,x
O=C(CC(=O)c1cc(Cl)ccc1O)c1ccccc1,6,-3,-30,-1,0,-11
CCn1cc(C(=O)Nc2ccc(-n3cnnn3)c(OC)c2)c(=O)c2ccc(C)nc21,x,x,48,x,2,58*
COc1ccccc1/C=N/NC(=O)c1ccc(NC(=O)c2cccc([N+](=O)[O-])c2)cc1,-1,10,-4,3,-3,11
O=C(CC1Nc2ccccc2NC1=O)NCCc1ccccc1 (centres undefined),-4,4,-17,9,8,-5
Cc1cccc(N=C2NC(=O)/C(=C/C=C/c3ccco3)S2)c1C,0,21,92*,9,7,114*
CCCCCCCCNC(=O)c1cccnc1SCC(=O)Nc1ccc(OC)cc1OC,6,9,-3,6,20,22
CC1CCCN(C(=O)c2ccc(S(=O)(=O)Nc3ccccc3Cl)cc2)C1 (centres undefined),1,1,x,36*,x,x
O=C(CN1CCN(c2ccccc2O)CC1)Nc1cc([N+](=O)[O-])ccc1Cl,4,5,-25,2,-2,67*
NC(=O)CC(NSc1ccccc1[N+](=O)[O-])C(=O)O (centres undefined),9,1,-16,0,-3,-10
CC1=Nc2cc(C(=O)O)ccc2Sc2ccc(Br)cc21,5,23,44,13,-2,57*
Cc1ccc(-n2cccc2/C=C2/C(=N)N3C(=NC2=O)SN=C3S(C)(=O)=O)cc1Cl,-17,14,97*,-4,12,116*
O=C(O)CCNC(=O)c1ccc(NC(=O)Cc2ccc(Cl)cc2)cc1,2,6,-1,6,-2,4
CCOC(=O)c1cc(C#N)c(SCC(=O)O)[nH]c1=O,2,4,46,7,-1,-8
CN(Cc1ccccc1)Cc1nc2c([nH]1)c(=O)[nH]c(=O)n2C,4,11,97*,7,-4,x
CSCC(C)N1CCC(n2nccc2NC(=O)c2ccccc2C)CC1 (centres undefined),23,39,x,38*,x,x
CC(=O)c1cc(C#N)c(SCc2ccccc2)nc1C,3,3,-10,-2,-8,-6
O=C(CN(C(=O)CNS(=O)(=O)c1ccc(F)cc1)c1ccccc1F)NCc1ccco1,-4,-7,x,0,x,x
COC(=O)c1c(NC(=O)Cc2cccs2)sc2c1CCCC2,7,15,22,4,-6,80*
CC[C@@]1(C(=O)OC)N[C@H](CN(C)C(=O)Nc2ccc(F)cc2)[C@@H]2C(=O)N(Cc3ccccc3)C(=O)[C@@H]21,4,x,x,x,x,x
COc1ccc(/C=C2/SC(=O)N(CCC(=O)Nc3ccc(S(=O)(=O)Nc4nccs4)cc3)C2=O)cc1,5,-7,42,3,-8,96*
CC(=O)NC(C)C(=O)OCC(=O)c1ccc(-c2ccccc2)cc1 (centres undefined),-2,-6,-4,-11,5,2
Cc1cc(NS(=O)(=O)c2ccc(NC(NC(=O)C(C(F)(F)F)C(F)(F)F)(C(F)(F)F)C(F)(F)F)cc2)no1,x,x,71*,x,1,40
COc1cc(/C=N/N(C)c2ccccc2)ccc1O,4,3,-36,6,0,56*
SMILES,GLD-1 RNA inh,MCL1 BIM primary,Mcl1-Bid inh,BCLXL inh,Mcl-1 Bim block,Mcl1-Noxa inh
COc1cc(/C=C2\SC(=O)N(c3ccc(Cl)cc3)C2=O)cc([N+](=O)[O-])c1O,x,x,90*,x,1,76*
COC(=O)/C=C1\N/C(=N/c2nc(C)c3cc(OC)ccc3n2)NC1=O,4,2,x,48*,x,x
CC(=O)c1ccc(OCc2cc(C(=O)N3CC4C[C@@H]5CC3C[C@H](C4)C5)no2)cc1,8,6,x,4,x,x
CCSc1ncc(/C=N/Nc2ccc([N+](=O)[O-])cc2)n1C,-12,-65,41,-35,-3,80*
C#CCOCCOCCOCCNc1nc(N2CCN(C(=O)[C@H](Cc3cc4ccccc4[nH]3)n3cc(C(N)CC(C)C)nn3)CC2)nc(N2CCN(C(=O)[C@H](CCC(=O)O)n3cc(C(N)[C@H](C)CC)nn3)CC2)n1 (some centres undefined),5,8,63*,5,-1,31
C#CCOCCOCCOCCNc1nc(N2CCN(C(=O)[C@H](Cc3cc4ccccc4[nH]3)n3cc([C@@H](N)C(C)CC)nn3)CC2)nc(N2CCN(C(=O)[C@H](CCCCN)n3cc([C@@H](N)CC(C)C)nn3)CC2)n1 (some centres undefined),-4,-6,78*,3,0,40
COc1cc(C(=O)OCC(=O)NC2CCCC2)cc(OC)c1OC,1,4,x,0,x,x
Cc1ccc(CNC(=O)c2c(-c3ccccc3Cl)noc2C)cc1,-1,-1,x,-1,x,x
COc1cc(NC(=O)COc2ccccc2[N+](=O)[O-])ccc1NC(=O)c1cccs1,x,x,16,x,-2,57*
O=C(C[n+]1cccc(Br)c1)c1cccs1,6,10,x,3,x,x
CCN(CC)CCCOc1ccc(Cl)c(Cl)c1,-1,32,16,36*,-5,37
COCCN(CCOC)C(=O)c1c[nH]c2ccc(S(=O)(=O)N(C)c3ccc(F)cc3)cc2c1=O,0,3,62*,5,-3,41
O=C(C1CCCN(Cc2ccccc2Br)C1)N1CCCCC1 (centres undefined),4,9,59*,6,-4,-22
COc1cccc(NC(=O)CN2CCCCCC2)c1,-4,6,x,-1,x,x
O=C1N=C2N(CCN3CCCCC3)c3ccccc3N2/C1=C\c1ccc([N+](=O)[O-])o1,x,x,83*,x,0,12
Cc1cnc(C(=O)OCC(=O)Nc2cccc3ccccc23)cn1,5,x,x,x,x,x
CN(C)c1ccc(NC(=O)c2ccc(COc3cccc(Cl)c3)o2)cc1,1,4,-12,3,0,85*
Cc1cc(N2CCOCC2)n2cc(-c3ccccc3)nc2n1,-5,-1,-13,7,2,16
CC(=O)Cc1nsc(NC(=O)c2ccc(COc3cccc(C)c3)o2)n1,-7,-1,x,0,x,x
Cc1cccc(NC(=O)CSc2nc(COc3ccccc3)nc3ccccc23)c1C,-1,6,33,4,-3,-4
C=CC1=C2C=C(C3CC3)N(C3CC3)C=C2C(=O)C(C)(OC(=O)c2ccco2)C1=O (centres undefined),16,28,x,31*,x,x

# Compound activity (PubChem)
